# Source: PubChem BioAssay (EPA / NIEHS)
# More than one record can exist for a structure, and the calls need not agree. Calls of active or inactive are those of the source. How the source made its calls: active means hit-call score of the fitted dose curve at least 0.9, where 1 is the maximum; inactive means score below 0.9.
# Assay: CCTE_Shafer_MEA_acute_cross_correlation_HWHM: CCTE's Neural Acute Assay for Cross Correlation at Half Width at Half Maximum, Shafer Lab (AID 2284026)
# Protocol: CCTE_Shafer_MEA_acute assay is conducted using Axion Biosystems 48 well microelectrode array (MEA) plates and Maestro recording system. Each well of the MEA plate contains a grid of 16 microelectrodes embedded in the culture surface. Electrically active cells, such as neurons, can be cultured over the electrodes, and electrical activity in these cells can be recorded extracellularly. The spontaneous firing of neurons is captured from each electrode on a microsecond timescale providing both temporally and spatially precise data. […] The CCTE_Shafer_MEA_acute assay uses primary cultures of rat cortical neurons. As these cultures mature over time, neural networks develop functional activity and form cohesive networks in which electrical activity can be highly coordinated. Baseline 40-minute recordings are made on days post-plating 13 or 15, followed by a secondary 40-minute recording after chemical exposure.CCTE_Shafer_MEA_acute_cross_correlation_HWHM is a component of the CCTE_Shafer_MEA_acute assay. It measures the distance along the x-axis (phase lag) from the left half maximum height to the center of the cross-correlogram of action potential firing during a recording in a microelectrode array (MEA) using Axion Biosystems Maestro 768 channel amplifier with the AxIS adaptive spike detector. Smaller values indicate a narrower correlogram (greater synchrony). The recordings before and after chemical treatment are used to calculate a percent change in the half width at half maximum of the cross-correlogram in each well.Data from the assay component CCTE_Shafer_MEA_acute_cross_correlation_HWHM was analyzed into 1 assay endpoint. This assay endpoint, CCTE_Shafer_MEA_acute_cross_correlation_HWHM, was analyzed in the negative analysis fitting direction relative to DMSO as the negative control and baseline of activity. Using a type of functional reporter, gain or loss-of-signal activity can be used to understand electrical activity.
# Spontaneous activity in the cortical cultures was recorded using an Axion Biosystems Maestro 768 channel amplifier and Axion Integrated Studios (AxIS) v1.8 (or later) software. The amplifier recorded from all channels simultaneously (gain = 1200 x; sampling rate = 12.5 kHz/channel): raw signals were filtered with a Butterworth band-pass filter (300-5000 Hz), which filters out slower local field potentials leaving only fast potentials, i.e., "spikes", arising from extracellular currents associated with action potentials (Pine 2006; Wheeler and Nam 2011). On-line spike detection of filtered signals was conducted with the AxIS adaptive spike detector, using a threshold of 8x the root mean squared (rms) noise on each channel. Any electrodes with rms noise levels greater than 5 uV were grounded (e.g., no data were recorded). Once grounded, an electrode was grounded for the duration of the experiment. All recordings were conducted at 37 C. Wells were deemed usable if on the day of the exposure >/= 10 electrodes were active (defined as >/= 5 spikes/min). On DIV 13 or 15, a minimum of three wells from one cortical culture preparation were treated with each compound (0.03-40 uM). Prior to recording baseline activity, each mwMEA plate was placed in the Maestro at 37 C and allowed to sit for 20 min while firing rates stabilized. Baseline activity (40 min) was recorded before the addition of each compound. An additional 40 min of spontaneous activity was recorded in the presence of each compound. Changes in network parameters relative to baseline were assessed following compound treatment.
Compound,outcome,AC50
N[C@@H](CCC(=O)O)C(=O)O,inactive,
O=C(c1ccc(OCCN2CCCCC2)cc1)c1c(-c2ccc(O)cc2)sc2cc(O)ccc12,,32.7 µM (active)
CC/C(=C(\c1ccccc1)c1ccc(OCCN(C)C)cc1)c1ccccc1,inactive,16.4 µM (active)
CCn1cc(C(=O)O)c(=O)c2ccc(C)nc21,inactive,
CCCO[Si](OCCC)(OCCC)OCCC,,0.0212 µM (active)
CC(C)CCCC(C)(C)O,inactive,
CCCCN(CCO)CCO,inactive,
CCCCOCCOCCO,inactive,
CC(C)(CO)CO,inactive,
c1ccc(OCCOc2ccccc2)cc1,inactive,
CC(=O)c1ccc(C)cc1,inactive,
